# Assay results published in publication PMC13423814.
# Key:
# Details in all cases: DSSO, in cells
# SERBP1 = SERBP1 (UniProt Q8NC51)
# UTP18 = UTP18 (UniProt Q9Y5J1)
# SLC25A3 = SLC25A3 (UniProt Q00325)
# TSSC4 = TSSC4 (UniProt Q9Y5U2)
# YWHAZ = YWHAZ (UniProt P63104)
# SF3B2 = SF3B2 (UniProt Q13435)
# SH2D4A = SH2D4A (UniProt Q9H788)
# ZMAT2 = ZMAT2 (UniProt Q96NC0)
# SRSF1 = SRSF1 (UniProt Q07955)
# SRSF6 = SRSF6 (UniProt Q13247)
# SRSF7 = SRSF7 (UniProt Q16629)
# TIMM17A = TIMM17A (UniProt Q99595)
# SF3B3 = SF3B3 (UniProt Q15393)
# Sequence of SF3B3 (Q15393 whole entry): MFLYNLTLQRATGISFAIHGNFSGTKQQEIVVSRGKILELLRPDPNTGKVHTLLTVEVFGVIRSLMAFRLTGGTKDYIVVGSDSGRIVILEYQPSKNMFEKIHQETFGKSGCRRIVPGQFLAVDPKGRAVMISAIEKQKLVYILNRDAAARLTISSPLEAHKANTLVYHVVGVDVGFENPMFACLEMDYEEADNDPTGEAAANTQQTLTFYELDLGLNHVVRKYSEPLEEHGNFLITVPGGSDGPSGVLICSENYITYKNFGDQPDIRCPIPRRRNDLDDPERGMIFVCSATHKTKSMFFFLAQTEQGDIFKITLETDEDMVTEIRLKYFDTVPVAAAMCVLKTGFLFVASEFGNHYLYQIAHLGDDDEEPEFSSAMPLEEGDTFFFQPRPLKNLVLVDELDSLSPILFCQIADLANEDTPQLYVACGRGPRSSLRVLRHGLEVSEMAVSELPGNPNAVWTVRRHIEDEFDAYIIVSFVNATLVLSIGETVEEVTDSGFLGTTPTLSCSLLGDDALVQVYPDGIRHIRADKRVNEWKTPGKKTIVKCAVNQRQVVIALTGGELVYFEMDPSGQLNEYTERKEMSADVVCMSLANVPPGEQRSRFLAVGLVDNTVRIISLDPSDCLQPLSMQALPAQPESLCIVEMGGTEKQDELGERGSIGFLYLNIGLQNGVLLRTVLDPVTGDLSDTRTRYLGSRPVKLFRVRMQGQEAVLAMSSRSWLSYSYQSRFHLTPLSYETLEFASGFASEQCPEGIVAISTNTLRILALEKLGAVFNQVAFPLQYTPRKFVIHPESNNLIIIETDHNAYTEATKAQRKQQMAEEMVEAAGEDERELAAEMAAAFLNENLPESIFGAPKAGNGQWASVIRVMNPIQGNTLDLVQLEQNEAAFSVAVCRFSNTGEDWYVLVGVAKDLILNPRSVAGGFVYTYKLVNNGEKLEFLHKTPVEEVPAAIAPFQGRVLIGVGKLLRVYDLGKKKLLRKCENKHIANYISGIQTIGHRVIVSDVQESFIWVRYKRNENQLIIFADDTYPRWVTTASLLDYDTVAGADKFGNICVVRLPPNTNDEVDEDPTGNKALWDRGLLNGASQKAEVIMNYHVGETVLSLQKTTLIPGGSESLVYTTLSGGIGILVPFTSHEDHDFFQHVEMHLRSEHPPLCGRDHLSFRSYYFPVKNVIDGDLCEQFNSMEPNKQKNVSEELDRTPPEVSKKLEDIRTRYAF
# Sequence of SRSF3, P84103 (P84103 whole entry): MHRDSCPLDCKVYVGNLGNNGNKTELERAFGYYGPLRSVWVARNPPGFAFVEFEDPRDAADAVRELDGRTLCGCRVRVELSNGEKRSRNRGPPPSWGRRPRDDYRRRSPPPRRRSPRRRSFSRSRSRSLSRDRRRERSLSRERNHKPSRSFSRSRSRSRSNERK
# Sequence of SRSF1 (Q07955 whole entry): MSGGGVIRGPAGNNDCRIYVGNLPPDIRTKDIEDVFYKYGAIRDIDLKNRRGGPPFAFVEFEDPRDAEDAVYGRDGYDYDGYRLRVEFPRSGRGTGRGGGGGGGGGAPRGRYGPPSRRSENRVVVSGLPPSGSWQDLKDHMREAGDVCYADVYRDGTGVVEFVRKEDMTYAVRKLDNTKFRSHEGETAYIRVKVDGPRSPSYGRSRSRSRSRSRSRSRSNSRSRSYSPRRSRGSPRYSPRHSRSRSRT
# Sequence of UTP18 (Q9Y5J1 whole entry): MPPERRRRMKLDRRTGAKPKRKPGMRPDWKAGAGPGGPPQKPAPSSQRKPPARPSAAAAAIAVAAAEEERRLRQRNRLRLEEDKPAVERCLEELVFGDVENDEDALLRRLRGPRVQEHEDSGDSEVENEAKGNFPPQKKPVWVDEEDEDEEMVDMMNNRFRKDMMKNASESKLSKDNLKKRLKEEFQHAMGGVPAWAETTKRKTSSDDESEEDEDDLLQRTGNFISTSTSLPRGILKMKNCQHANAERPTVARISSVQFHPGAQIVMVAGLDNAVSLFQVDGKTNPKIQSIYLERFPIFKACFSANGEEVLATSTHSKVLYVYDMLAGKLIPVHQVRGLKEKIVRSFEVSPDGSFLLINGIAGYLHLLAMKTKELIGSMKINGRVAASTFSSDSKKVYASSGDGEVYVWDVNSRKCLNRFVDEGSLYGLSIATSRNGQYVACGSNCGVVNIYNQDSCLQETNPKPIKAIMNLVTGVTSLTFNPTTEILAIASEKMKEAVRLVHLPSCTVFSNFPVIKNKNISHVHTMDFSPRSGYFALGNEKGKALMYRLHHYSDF
# Sequence of YWHAZ (P63104 whole entry): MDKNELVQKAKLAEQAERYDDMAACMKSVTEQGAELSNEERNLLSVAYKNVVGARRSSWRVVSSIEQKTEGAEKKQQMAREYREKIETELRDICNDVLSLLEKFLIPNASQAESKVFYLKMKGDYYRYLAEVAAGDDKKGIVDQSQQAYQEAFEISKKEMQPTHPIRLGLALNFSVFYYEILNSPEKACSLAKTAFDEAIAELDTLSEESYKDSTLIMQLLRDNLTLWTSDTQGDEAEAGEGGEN
# Sequence of SRSF7 (Q16629 whole entry): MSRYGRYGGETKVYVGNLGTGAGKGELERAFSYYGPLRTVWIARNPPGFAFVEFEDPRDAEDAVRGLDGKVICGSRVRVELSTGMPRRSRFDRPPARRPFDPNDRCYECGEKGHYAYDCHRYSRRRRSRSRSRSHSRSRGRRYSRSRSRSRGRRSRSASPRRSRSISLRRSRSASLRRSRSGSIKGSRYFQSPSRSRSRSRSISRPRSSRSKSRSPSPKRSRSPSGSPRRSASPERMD
# Sequence of TIMM50, Q3ZCQ8 (Q3ZCQ8 whole entry): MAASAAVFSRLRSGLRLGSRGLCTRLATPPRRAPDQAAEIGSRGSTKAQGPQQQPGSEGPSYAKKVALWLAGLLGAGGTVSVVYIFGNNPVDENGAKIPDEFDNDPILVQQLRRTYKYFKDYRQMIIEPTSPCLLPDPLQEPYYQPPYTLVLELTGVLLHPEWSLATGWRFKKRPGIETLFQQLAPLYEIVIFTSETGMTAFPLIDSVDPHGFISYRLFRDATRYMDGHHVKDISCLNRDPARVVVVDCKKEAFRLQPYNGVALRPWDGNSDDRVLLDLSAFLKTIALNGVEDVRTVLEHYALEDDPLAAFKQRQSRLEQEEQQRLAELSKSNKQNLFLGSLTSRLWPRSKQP
# Sequence of SNRPE, P62304 (P62304 whole entry): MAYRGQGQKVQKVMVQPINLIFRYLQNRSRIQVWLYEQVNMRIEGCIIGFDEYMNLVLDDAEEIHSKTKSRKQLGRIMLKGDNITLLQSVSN
# Sequence of SLC25A3 (Q00325 whole entry): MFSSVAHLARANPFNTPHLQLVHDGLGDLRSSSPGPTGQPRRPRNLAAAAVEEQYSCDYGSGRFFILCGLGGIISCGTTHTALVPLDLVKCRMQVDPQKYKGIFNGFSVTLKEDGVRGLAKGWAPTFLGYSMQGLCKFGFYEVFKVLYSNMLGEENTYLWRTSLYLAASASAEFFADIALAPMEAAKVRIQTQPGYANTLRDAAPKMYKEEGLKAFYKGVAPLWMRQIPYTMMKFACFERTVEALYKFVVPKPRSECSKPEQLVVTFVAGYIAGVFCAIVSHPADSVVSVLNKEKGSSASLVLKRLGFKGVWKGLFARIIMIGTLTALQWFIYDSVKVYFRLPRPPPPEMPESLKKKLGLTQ
# Sequence of PPP1CB, P62140 (P62140 whole entry): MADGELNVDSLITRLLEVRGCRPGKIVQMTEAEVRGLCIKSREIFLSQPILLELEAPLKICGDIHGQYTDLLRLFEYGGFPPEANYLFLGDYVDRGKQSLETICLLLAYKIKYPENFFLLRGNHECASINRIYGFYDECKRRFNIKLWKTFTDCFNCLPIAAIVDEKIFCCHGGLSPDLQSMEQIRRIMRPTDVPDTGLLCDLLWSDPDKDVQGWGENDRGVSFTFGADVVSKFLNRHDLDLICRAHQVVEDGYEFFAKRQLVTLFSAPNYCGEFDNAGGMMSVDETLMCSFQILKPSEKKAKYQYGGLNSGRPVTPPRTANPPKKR
# Sequence of SH2D4A (Q9H788 whole entry): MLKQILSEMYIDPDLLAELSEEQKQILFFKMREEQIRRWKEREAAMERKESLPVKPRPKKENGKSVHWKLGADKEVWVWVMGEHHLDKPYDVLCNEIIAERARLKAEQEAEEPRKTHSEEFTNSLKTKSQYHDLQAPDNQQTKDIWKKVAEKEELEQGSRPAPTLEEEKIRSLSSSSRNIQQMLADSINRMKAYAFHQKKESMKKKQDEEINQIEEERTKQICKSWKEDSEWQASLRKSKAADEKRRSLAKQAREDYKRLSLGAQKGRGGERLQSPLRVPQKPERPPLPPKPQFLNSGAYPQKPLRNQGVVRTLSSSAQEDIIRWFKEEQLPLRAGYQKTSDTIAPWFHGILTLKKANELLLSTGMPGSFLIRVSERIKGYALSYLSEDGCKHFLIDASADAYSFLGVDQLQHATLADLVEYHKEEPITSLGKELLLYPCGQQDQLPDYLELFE
# Sequence of PRPF38A, Q8NAV1 (Q8NAV1 whole entry): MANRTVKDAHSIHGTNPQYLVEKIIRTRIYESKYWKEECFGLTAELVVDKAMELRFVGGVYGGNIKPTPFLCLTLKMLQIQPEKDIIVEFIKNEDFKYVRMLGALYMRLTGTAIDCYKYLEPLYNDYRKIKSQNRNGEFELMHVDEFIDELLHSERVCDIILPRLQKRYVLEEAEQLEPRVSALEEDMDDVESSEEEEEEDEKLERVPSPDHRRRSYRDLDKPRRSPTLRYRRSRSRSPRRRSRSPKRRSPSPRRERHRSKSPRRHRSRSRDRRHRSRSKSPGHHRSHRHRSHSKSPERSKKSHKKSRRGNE
# Sequence of ZMAT2 (Q96NC0 whole entry): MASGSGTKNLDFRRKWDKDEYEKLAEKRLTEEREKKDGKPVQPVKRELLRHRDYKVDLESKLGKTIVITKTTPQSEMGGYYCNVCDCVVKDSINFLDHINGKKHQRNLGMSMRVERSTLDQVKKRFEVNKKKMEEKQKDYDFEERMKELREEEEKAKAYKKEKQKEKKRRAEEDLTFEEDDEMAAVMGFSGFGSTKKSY
substance,measurement,setting,value
"RPS20, P60866",cross-linked residues,SERBP1,K4 - K39
"PWP2, Q15269",cross-linked residues,UTP18,K260 - K172
"COX4I1, P13073",cross-linked residues,SLC25A3,K60 - K295
"SNRNP200, O75643",cross-linked residues,TSSC4,K1883 - K234
"YWHAB, P31946",cross-linked residues,YWHAZ,K13 - K68
"SNRPE, P62304",cross-linked residues,SF3B2,K12 - K352
"PPP1CB, P62140",cross-linked residues,SH2D4A,K25 - K105
"PRPF38A, Q8NAV1",cross-linked residues,ZMAT2,K7 - K45
"SRSF3, P84103",cross-linked residues,SRSF1,K23 - K30
same,cross-linked residues,SRSF6,K23 - K101
same,cross-linked residues,SRSF7,K85 - K24
"TIMM50, Q3ZCQ8",cross-linked residues,TIMM17A,T46 - K56
"SF3A3, Q12874",cross-linked residues,SF3B3,K496 - K974
